Screens as filed in PubChem.
TRPML1 agonist: agonists of human TRPML1 channel; TRPML1-expressing cells, Ca2+ dye fluorescence, FDSS; activation, % (concentration not given with the values); 0.12% of 410,000 active; in the data active means activation above about 50%; inconclusive means mostly about 30% to 49%; further: 0% is about no effect
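In this qHTS format, compounds were pin-transferred onto Ca8-dye-loaded TRPML1-DL cells induced with Tet overnight, and intracellular Ca2+ fluorescence was recorded kinetically for 110 s after a 10 s baseline. A subsequent 4uM final 54-4 (EC80) addition followed by a second 110 s read served as the antagonist phase.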
TRPML1 inh: blocks the human TRPML1 channel | TRPML1-inducible cells, Ca2+ dye fluorescence, FDSS; active compounds read low; inhibition of EC80 agonist-evoked calcium signal | activity change, negative = inhibition, % (concentration not given with the values) | 0.02% of 390,000 active | AID 624415; in the data active means activity change below about -50%; inconclusive means between about -30% and that limit;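 further: stimulus is agonist 54-4 at its EC80 concentration; on the % scale 0 is the no-effect control and ±100 the full control effect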
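TRPML1-DL cells, Tet-induced overnight (~16 h, 37 °C) at 1,500 cells/well, were loaded with Ca8 no-wash dye plus quencher for 45-90 min at room temperature. Compounds were pinned during FDSS kinetic reading; agonist 54-4 at EC80 (4 uM final) then added.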
TRHR agonist-1: TRH receptor (human) agonism. P34981. TRHR cells, calcium flux fluo-8, FDSS agonist mode. activation, % at 2 µM. 0.18% of 360,000 active; in the data active means activation above about 30%; further: 0% is about no effect
Target sequence (P34981 whole entry, looked up): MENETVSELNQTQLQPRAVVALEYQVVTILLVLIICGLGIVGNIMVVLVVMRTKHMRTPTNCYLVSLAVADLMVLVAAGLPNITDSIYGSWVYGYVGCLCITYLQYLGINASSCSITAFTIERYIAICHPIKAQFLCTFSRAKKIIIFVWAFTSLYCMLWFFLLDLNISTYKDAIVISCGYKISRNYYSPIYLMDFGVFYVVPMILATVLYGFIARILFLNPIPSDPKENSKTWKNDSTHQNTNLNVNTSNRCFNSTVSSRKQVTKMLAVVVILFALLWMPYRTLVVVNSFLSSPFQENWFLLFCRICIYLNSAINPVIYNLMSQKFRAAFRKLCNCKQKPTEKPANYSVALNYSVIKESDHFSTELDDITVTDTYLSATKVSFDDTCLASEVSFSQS
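TRHR-expressing cells loaded with fluo-8 calcium dye; 23 nL library compound pin-transferred, kinetic FDSS fluorescence (Ex 480/Em 530) recorded about 180 s for agonist-induced calcium release, before a 10 nM TRH EC20 addition for potentiator mode.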
TRPV1 agonist: human TRPV1 agonism; Q8NER1; TRPV1-expressing cells, Fluo-8 calcium influx, agonist mode; activation, % at 8.33 µM; 0.19% of 320,000 active; AID 540275; in the data active means activation above about 80%; inconclusive means between about 30% and that limit; further: 0% is about no effect
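Fluo-8 calcium influx in TRPV1-expressing cells, kinetic read (ex 480/em 520 nm). Compound added and read 3 min for agonist activity, followed by capsaicin at EC20 final and 2 min further read for enhancement.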
TRPV1 potentiator: potentiators of human vanilloid receptor 1 (TRPV1) | Q8NER1 | TRPV1-expressing cells, Fluo-8 calcium influx, capsaicin EC20 potentiation | potentiation, % at 8.33 µM | 0.02% of 320,000 active; in the data active means potentiation above about 80%; inconclusive means between about 30% and that limit; further: 0% is about no effect
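Fluo-8 calcium influx in TRPV1-expressing cells, kinetic read (ex 480/em 520 nm). Compound added and read 3 min for agonist activity, followed by capsaicin at EC20 final and 2 min further read for enhancement.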
TRHR enhancer-1: allosterically enhances the human TRH receptor. P34981. TRHR cells, fluo-8 calcium fluorescence, EC20 TRH enhancement. enhancement, % at 2 µM. 0.66% of 360,000 active. AID 493056; in the data active means enhancement above about 30%; further: 0% is about no effect
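TRHR-expressing cells loaded with fluo-8 calcium dye were read kinetically (ex 480/em 530) during compound addition, then stimulated with an EC20 of TRH (10 nM final). Enhancement of the Gq-mediated intracellular calcium response was scored.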
TRHR enhancer-2: confirmation of human TRH receptor allosteric enhancers. shares compounds with TRHR enhancer-1. TRH receptor cell assay, enhancer confirmation qHTS. activity change, negative = inhibition, % at 46.1 µM. 970 tested, under 10 active;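 further: compound effect scored on response to added TRH at EC20 of 10 nM; 0% is about no effect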
TRHR agonist-2: confirmation of human TRH receptor agonists. shares compounds with TRHR enhancer-1. TRHR-expressing cells, agonist activation read-out. Potency, µM (titrated, usually from 46.1 µM), without a hit: top-dose activation, actives largely listed as activators. 8% of 970 active; further: potency means the concentration at half of the fitted maximal effect; 0% is about no effect; nearly all actives have a fitted effect of over 75% in size
The depositor's hits bear a star; ? = inconclusive; . = not tested or not shown. In the library only some 0.96% were active in any assay of this set; here they are far more common. Unless noted, the call rests on the fitted dose curve; in most records, active means well fitted curve in the direction sought with a large enough effect; inconclusive means small, poorly fitted or top-dose-only effect, or another doubt; inactive means no such curve, though single readings can be large; an effect the other way counts as inactive or inconclusive.

SMILES | TRPML1 agonist | TRPML1 inh | TRHR agonist-1 | TRPV1 agonist | TRPV1 potentiator | TRHR enhancer-1 | TRHR enhancer-2 | TRHR agonist-2
Cn1c2cc(B(O)O)sc2c2cnn(Cc3ccc(F)cc3F)c(=O)c21 | . | . | 4 | . | . | 1 | . | .
O=S(=O)(c1ccc(Cl)cc1)N1CCN(c2nc(-c3cccc(Br)c3)nc3ccccc23)CC1 | 0 | -4 | -1 | . | . | -3 | . | .
O=S(=O)(c1nccs1)N1CCN(c2nc(-c3cccs3)nc3ccccc23)CC1 | 1 | . | . | . | . | . | . | .
O=C(c1ccc(CSc2nc3ccncc3n2Cc2ccccc2F)cc1)N1CCCCC1 | 3 | -3 | 0 | . | . | 58* | -9 | 0%
Cc1ccc(NC(=O)CSCC(=O)NCc2ccco2)cc1 | 0 | -3 | 0 | 1 | -30 | 46* | 2 | 1%
CC(C(=O)Nc1ccc(F)c(F)c1F)N(C)CCOc1ccccc1 (stereo not given) | 0 | -1 | 0 | ? | -6 | 46* | -8 | 1%
COc1ccc(F)cc1-c1cc(C(=O)Nc2ccc(NC(C)=O)cc2)[nH]n1 | -1 | . | . | . | . | . | . | .
CCn1c(CNC(=O)COc2ccc(C(C)C)cc2)nnc1SCC(=O)Nc1cc(F)ccc1C | 1 | -12 | -1 | 1 | 1 | 41* | -3 | 3%
Cc1cccc(NS(=O)(=O)c2ccc(C)c(C(=O)NCC(c3cccs3)N(C)C)c2)c1 (stereo not given) | 0 | 8 | 1 | 2 | 12 | 42* | 2 | 3%
COc1ccccc1/C=C/C(=O)Nc1cccc(C(C)=O)c1 | 1 | -28 | -1 | ? | -1 | 3 | . | .
Cc1nnc(SCC(=O)Nc2nc(-c3ccccc3)cs2)n1N | 0 | -2 | -1 | 3 | ? | 2 | . | .
Cc1c(C)c2c(OCC(=O)NCc3cccnc3)cc3c(c2oc1=O)CCC(C)(C)O3 | . | . | -1 | 1 | -20 | 3 | . | .
CC(C)(C)n1ncc2c(=O)n(Cc3cccc(F)c3)cnc21 | 0 | 6 | . | . | . | . | . | .
Cc1ccccc1Nc1nc(N)nc(COC(=O)CC2CC3CCC2C3)n1 (stereo not given) | 2 | -14 | -1 | 0 | 5 | 51* | 0 | 1%
CCC(C)NCC(O)(c1ccc(Cl)cc1)c1ccc(Cl)cc1 (stereo not given) | 2 | -21 | 1 | 5 | -5 | 50* | -5 | ?
CC(C)(C)n1ncc2c(=O)n(Cc3ccc(F)cc3F)cnc21 | 1 | 2 | . | . | . | . | . | .
Cc1c(C)c2ccc(OCC(=O)NCCCn3ccnc3)cc2oc1=O | 0 | -2 | 0 | -1 | -5 | 43* | 1 | 0%
O=C(Nc1cc(C(F)(F)F)ccc1Cl)C(O)Cc1ccccc1 (stereo not given) | . | . | -1 | . | . | 2 | . | .
Cc1cccc2cc3c(N)c(C(=O)N4CCc5ccccc54)sc3nc12 | 11 | -25 | 53* | 11 | ? | 13 | ? | 18µM*
CCSc1ccccc1C(=O)N1CCN(c2ccccc2F)CC1 | 1 | -11 | 0 | 13 | -8 | 42* | 6 | -1%
O=C(Cc1ccccc1)N1CCN(c2ccccc2F)CC1 | 0 | -1 | -1 | ? | -31 | 48* | -5 | 2%
O=C(/C=C/c1ccccc1)NC(N1CCOCC1)C(Cl)(Cl)Cl (stereo not given) | 2 | -7 | 0 | 22 | -10 | 45* | -6 | 6%
COc1cc(/C=C2\SC(=S)N(Nc3ncc(C(F)(F)F)cc3Cl)C2=O)ccc1O | 1 | 0 | 47* | 10 | ? | 26 | 1 | ?
CCOc1ccccc1N(CC(=O)N1CCOCC1)S(=O)(=O)c1ccc(SC)cc1 | 105* | -3 | 92* | 8 | -33 | -3 | -7 | 2.1µM*
c1ccc(-n2cccc2CNC2CCCCC2)cc1 | 0 | -6 | 0 | 1 | 17 | 48* | -5 | 9%
SMILES | TRPML1 agonist | TRPML1 inh | TRHR agonist-1 | TRPV1 agonist | TRPV1 potentiator | TRHR enhancer-1 | TRHR enhancer-2 | TRHR agonist-2
CC1(c2ccc(OC(F)F)cc2)NC(=O)N(CC(=O)Nc2ccccc2)C1=O (stereo not given) | ? | -13 | 9 | 26 | -14 | -8 | . | .
Cc1ccc(CNC(=O)CCc2c(C)nn(-c3ccc(N4CCOCC4)nn3)c2C)cc1 | 4 | -15 | 0 | 1 | -12 | 3 | . | .
CN(C)/C=N/c1nc2nccc(-c3cccnc3)n2n1 | 1 | -8 | 0 | -1 | 22 | -2 | . | .
Cc1ccc2c(/C=C/c3ccc(N(C)C)cc3)ccnc2c1C | 19 | . | . | . | . | . | . | .
CCOc1cccc(C2C=C(c3ccc4c(c3)OCO4)NC(c3ccccc3F)N2)c1O (stereo not given) | 0 | . | . | . | . | . | . | .
COCCNC(=O)C(c1ccc(OC)cc1)N(C(=O)Cn1nnc2ccccc21)c1cccnc1 (stereo not given) | 1 | -6 | 0 | -4 | 1 | 42* | -5 | 0%
CC(C)CC1=NN2C(=N)/C(=C\c3coc4ccccc4c3=O)C(=O)N=C2S1 | 69* | -19 | 25 | 8 | -11 | 14 | 0 | 2.6µM*
O=C(NC(N1CCOCC1)C(Cl)(Cl)Cl)c1ccco1 (stereo not given) | 0 | 2 | -1 | 0 | -8 | 5 | . | .
CC(=O)Nc1ccc(C(=O)Nc2ccc3c(c2)OCO3)cc1 | -1 | 7 | 0 | -1 | -14 | -6 | . | .
Cc1ccn2c(C(=O)NNC(=O)Nc3ccc(Cl)cc3)c(C)nc2c1 | 1 | 0 | -1 | -3 | -4 | 2 | . | .
CCn1c(SCC(=O)Nc2cccc(C(C)=O)c2)nnc1C(C)C | -1 | 20 | 39* | 7 | -4 | -4 | -4 | -1%
COC(=O)c1ccccc1NC(=O)Cn1nc(C(F)(F)F)c2c1CCCC2 | 3 | ? | 0 | . | . | 57* | -12 | 4%
Cc1cccc(-n2ncc3c(NCCCN4CCCC4=O)ncnc32)c1 | 0 | 12 | 0 | -2 | 20 | 6 | . | .
O=C(O)c1cc2cccc([N+](=O)[O-])c2[nH]1 | -1 | . | . | . | . | . | . | .
O=[N+]([O-])c1ccc2nc(CO)[nH]c2c1 | 0 | . | . | . | . | . | . | .
O=c1oc2c(CN3CCN(CCO)CC3)c(O)ccc2cc1-c1ccccn1 | 5 | -4 | 33* | 3 | ? | -3 | 3 | ?
Cc1ccc(C(=O)CSc2nnc(C(C)C)n2C)cc1C | 0 | 3 | -1 | -9 | 14 | 42* | -6 | -1%
